Reference: PubChem BioAssay AID1159580 (chemical genetic matrix, 2015)
The whole screen tested about 5,500 compounds, of which about 2,000 (36%) were called active. Inconclusive results (about 18%) are left out. Rule as the data show it: active = normalized growth mostly below about 0.91 (no sharp cut-off); inconclusive = no clear call, values can overlap the other calls; inactive = mostly above about 0.92. The list shows a part of the results.

Assay: chemical genetic growth profiling, strain panel (AID 1159580);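 also: tested at 20 µM; growth read once vehicle control cultures reached saturation at 30 °C; 1 = growth at the plate median or of vehicle wells; lower values mean less growth of the strain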
Settings: growth OD

Measured: normalized growth

CO[C@@]1(NC(=O)Cc2cccs2)C(=O)N2C(C(=O)O)=C(COC(N)=O)CS[C@@H]21
inactive: S. cerevisiae deletion strains, locus YJR066W, strain TOR1, active compounds read low 0.995 | S. cerevisiae deletion strains, locus YKL009W, strain mrt4, active compounds read low 1.01 | S. cerevisiae deletion strains, locus YKL068W, active compounds read low 0.992 | S. cerevisiae deletion strains, locus YKL085W, strain MDH1 (second series), active compounds read low 0.992 | S. cerevisiae deletion strains, locus YKL085W, strain MDH1, active compounds read low 0.992 | S. cerevisiae deletion strains, locus YKL160W, strain elf1, active compounds read low 0.927 | S. cerevisiae deletion strains, locus YKL190W, strain CNB1, active compounds read low 1.01 | S. cerevisiae deletion strains, locus YKR001C, strain vps1, active compounds read low 0.995 | S. cerevisiae deletion strains, locus YKR026C, strain gcn3, active compounds read low 0.977 | S. cerevisiae deletion strains, locus YKR091W, strain srl3, active compounds read low 0.971 | S. cerevisiae deletion strains, locus YLL001W, strain dnm1, active compounds read low 0.966 | S. cerevisiae deletion strains, locus YLL026W, active compounds read low 0.986 | S. cerevisiae deletion strains, locus YLL041C, strain sdh2, active compounds read low 0.971 | S. cerevisiae deletion strains, locus YLR027C, strain aat2, active compounds read low 0.985 | S. cerevisiae deletion strains, locus YLR039C, strain RIC1, active compounds read low 0.998 | S. cerevisiae deletion strains, locus YLR058C, strain SHM2, active compounds read low 1.01 | S. cerevisiae deletion strains, locus YLR102C, strain apc9, active compounds read low 0.989 | S. cerevisiae deletion strains, locus YLR113W, strain HOG1, active compounds read low 1.06 | S. cerevisiae deletion strains, locus YLR221C, strain rsa3, active compounds read low 1 | S. cerevisiae deletion strains, locus YLR258W, strain gsy2, active compounds read low 0.976 | S. cerevisiae deletion strains, locus YLR262C, strain YPT6 (second series), active compounds read low 0.98 | S. cerevisiae deletion strains, locus YLR262C, strain YPT6, active compounds read low 1.01 | S. cerevisiae deletion strains, locus YLR268W, strain sec22, active compounds read low 0.993 | S. cerevisiae deletion strains, locus YLR320W, strain mms22, active compounds read low 0.977 | S. cerevisiae deletion strains, locus YLR330W, strain CHS5, active compounds read low 1 | S. cerevisiae deletion strains, locus YLR342W, strain FKS1 (second series), active compounds read low 0.985 | S. cerevisiae deletion strains, locus YLR342W, strain FKS1, active compounds read low 0.953 | S. cerevisiae deletion strains, locus YLR357W, strain rsc2, active compounds read low 0.915 | S. cerevisiae deletion strains, locus YLR370C, strain arc18, active compounds read low 0.961 | S. cerevisiae deletion strains, locus YLR371W, strain rom2, active compounds read low 0.992 | S. cerevisiae deletion strains, locus YLR384C, strain iki3, active compounds read low 0.968 | S. cerevisiae deletion strains, locus YLR418C, strain cdc73, active compounds read low 0.988 | S. cerevisiae deletion strains, locus YML016C, strain PPZ1, active compounds read low 1 | S. cerevisiae deletion strains, locus YML032C, strain rad52, active compounds read low 0.994 | S. cerevisiae deletion strains, locus YML120C, strain ndi1, active compounds read low 0.986 | S. cerevisiae deletion strains, locus YML124C, strain tub3, active compounds read low 0.993 | S. cerevisiae deletion strains, locus YMR058W, strain fet3, active compounds read low 0.984 | S. cerevisiae deletion strains, locus YMR078C, strain ctf18, active compounds read low 0.993 | S. cerevisiae deletion strains, locus YMR125W, strain sto1, active compounds read low 0.963 | S. cerevisiae deletion strains, locus YMR129W, active compounds read low 0.971 | S. cerevisiae deletion strains, locus YMR205C, strain PFK2, active compounds read low 0.988 | S. cerevisiae deletion strains, locus YMR223W, strain ubp8, active compounds read low 0.998 | S. cerevisiae deletion strains, locus YMR231W, strain pep5, active compounds read low 0.98 | S. cerevisiae deletion strains, locus YMR307W, strain GAS1, active compounds read low 0.975 | S. cerevisiae deletion strains, locus YNL067W, strain RPL9B, active compounds read low 1 | S. cerevisiae deletion strains, locus YNL071W, strain lat1, active compounds read low 0.973 | S. cerevisiae deletion strains, locus YNL153C, strain GIM3, active compounds read low 1.02 | S. cerevisiae deletion strains, locus YNL183C, strain NPR1, active compounds read low 1 | S. cerevisiae deletion strains, locus YNL209W, strain ssb2, active compounds read low 0.972 | S. cerevisiae deletion strains, locus YNL233W, strain BNI4, active compounds read low 1 | S. cerevisiae deletion strains, locus YNL248C, strain rpa49, active compounds read low 0.916 | S. cerevisiae deletion strains, locus YNL250W, strain rad50, active compounds read low 1.01 | S. cerevisiae deletion strains, locus YNL271C, strain bni1, active compounds read low 0.985 | S. cerevisiae deletion strains, locus YNL298W, strain CLA4, active compounds read low 0.975 | S. cerevisiae deletion strains, locus YNL307C, strain MCK1, active compounds read low 1 | S. cerevisiae deletion strains, locus YNL322C, strain KRE1 (second series), active compounds read low 0.972 | S. cerevisiae deletion strains, locus YNL322C, strain KRE1, active compounds read low 1.01 | S. cerevisiae deletion strains, locus YNR049C, strain mso1, active compounds read low 0.953 | S. cerevisiae deletion strains, locus YNR052C, strain pop2, active compounds read low 1 | S. cerevisiae deletion strains, locus YOL006C, strain TOP1, active compounds read low 1.08 | S. cerevisiae deletion strains, locus YOL012C, strain htz1 1.61 | S. cerevisiae deletion strains, locus YOL147C, strain pex11, active compounds read low 0.992 | S. cerevisiae deletion strains, locus YOR001W, strain rrp6, active compounds read low 1 | S. cerevisiae deletion strains, locus YOR061W, strain CKA2, active compounds read low 1.01 | S. cerevisiae deletion strains, locus YOR069W, strain VPS5, active compounds read low 1 | S. cerevisiae deletion strains, locus YOR070C, strain gyp1, active compounds read low 0.979 | S. cerevisiae deletion strains, locus YOR080W, strain dia2, active compounds read low 0.986 | S. cerevisiae deletion strains, locus YOR083W, strain WHI5, active compounds read low 0.894 | S. cerevisiae deletion strains, locus YOR106W, strain vam3, active compounds read low 0.951 | S. cerevisiae deletion strains, locus YOR136W, strain idh2, active compounds read low 1 | S. cerevisiae deletion strains, locus YOR144C, strain elg1, active compounds read low 0.998 | S. cerevisiae deletion strains, locus YOR184W, strain ser1, active compounds read low 1.02 | S. cerevisiae deletion strains, locus YOR231W, strain MKK1, active compounds read low 1.09 | S. cerevisiae deletion strains, locus YOR265W, strain rbl2, active compounds read low 0.999 | S. cerevisiae deletion strains, locus YOR270C, strain vph1, active compounds read low 0.936 | S. cerevisiae deletion strains, locus YOR290C, strain snf2, active compounds read low 0.945 | S. cerevisiae deletion strains, locus YOR316C, strain cot1, active compounds read low 0.995 | S. cerevisiae deletion strains, locus YPL051W, strain arl3, active compounds read low 0.977 | S. cerevisiae deletion strains, locus YPL078C, strain atp4, active compounds read low 0.937 | S. cerevisiae deletion strains, locus YPL106C, strain sse1, active compounds read low 0.96 | S. cerevisiae deletion strains, locus YPL240C, strain hsp82, active compounds read low 0.984 | S. cerevisiae deletion strains, locus YPL256C, strain CLN2, active compounds read low 1.08 | S. cerevisiae deletion strains, locus YPR119W, strain clb2, active compounds read low 0.992 | S. cerevisiae deletion strains, locus YPR141C, strain kar3, active compounds read low 0.994 | S. cerevisiae deletion strains, locus YPR163C, strain tif3, active compounds read low 1 | S. cerevisiae deletion strains, locus YPR167C, strain met16, active compounds read low 0.998 | S. cerevisiae deletion strains, strain wtn01, active compounds read low 0.99 | S. cerevisiae strains, strain wild type, active compounds read low 1.01
